DT40 TDP1 CPT = qHTS for Inhibitors of human tyrosyl-DNA phosphodiesterase 1 (TDP1): qHTS in cells in presence of CPT | actives 12% (n = 420,000) | AID 686979, 2013 | Potency, µM (titrated, usually from 46.2 µM), inactives show at the highest dose activity change, negative = growth inhibition, actives largely listed as inhibitors | chicken DT40 Tdp1-/-;hTDP1 cells + 20 nM CPT, ATP luminescence, 48 h; further: potency means the concentration at half of the fitted maximal effect; on the % scale 0 is the no-effect control and ±100 the full control effect; nearly all actives have a fitted effect of over 55% in size
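Chicken DT40 Tdp1-/- cells complemented with human TDP1, 400 cells/well, exposed to compounds plus 20 nM camptothecin for at least 48 h at 37 C; viability read as ATP content by CellTiter-Glo luminescence.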
TGFb SMAD3 inh = qHTS for Inhibitors of TGF-b | HepG2 CAGA-GFP TGF-b/SMAD3 reporter, GFP fluorescence, 18 h; TGF-beta stimulated, 500 pg/mL final | Potency, µM (doses to about 46.1 µM), for the others: at the top dose activity, negative = inhibition, hits mostly inhibitors | actives 1.2% (n = 410,000) | AID 588855, 2011; further: potency means the concentration at half of the fitted maximal effect; on the % scale 0 is the no-effect control and ±100 the full control effect; nearly all actives have a fitted effect of over 65% in size
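Per well, imaged GFP fluorescence of HEPG2 CAGA-GFP cells gives the signal; cells get compound, then TGF-beta (500 pg/mL final), 18 h at 37 degrees C; %Activity versus -TGF-beta and +DMSO controls.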
ASM inhibitor = Inhibitors of Secretory Acid Sphingomyelinase (S-ASM): qHTS | Sphingomyelin phosphodiesterase (Homo sapiens), P17405 | actives 0.006% (n = 340,000) | placental ASM, HMU-PC fluorogenic substrate, 60 min | AID 504937, 2011 | Potency, µM (titrated, usually from 57.5 µM), for the others: top-dose activity change, negative = inhibition, most hits filed as inhibitors; further: potency means the concentration at half of the fitted maximal effect
Target sequence (P17405 47-631 limits assumed): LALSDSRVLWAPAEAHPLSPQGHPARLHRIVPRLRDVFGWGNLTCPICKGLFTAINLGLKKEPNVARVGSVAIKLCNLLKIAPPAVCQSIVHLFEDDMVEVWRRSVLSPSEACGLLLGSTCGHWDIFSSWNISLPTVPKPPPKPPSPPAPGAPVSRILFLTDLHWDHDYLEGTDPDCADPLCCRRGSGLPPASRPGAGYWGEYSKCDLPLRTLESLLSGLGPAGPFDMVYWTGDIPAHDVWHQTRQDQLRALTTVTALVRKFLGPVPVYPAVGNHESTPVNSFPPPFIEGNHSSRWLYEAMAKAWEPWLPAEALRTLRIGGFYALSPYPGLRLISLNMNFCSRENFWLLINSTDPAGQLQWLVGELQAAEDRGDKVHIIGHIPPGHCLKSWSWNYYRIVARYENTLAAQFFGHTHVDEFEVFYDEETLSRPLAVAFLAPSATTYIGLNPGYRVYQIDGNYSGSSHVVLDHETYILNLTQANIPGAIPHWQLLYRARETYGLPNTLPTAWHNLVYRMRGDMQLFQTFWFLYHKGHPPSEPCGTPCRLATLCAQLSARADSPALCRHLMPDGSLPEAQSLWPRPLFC
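Human placenta-derived ASM enzyme was preincubated with compound for 10 minutes at room temperature, then given fluorogenic substrate HMU-PC0 (9 uM final) for 60 minutes at 37 °C; a pH 10 stop preceded fluorescence reading at Ex 386/Em 447 nm.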
DT40 TDP1 no CPT = qHTS for Inhibitors of human tyrosyl-DNA phosphodiesterase 1 (TDP1): qHTS in cells in absence of CPT; DT40 Tdp1-/- hTDP1 cells, no CPT, ATP luminescence, 48 h; Potency, µM (titrated, usually from 46.2 µM), for the others: at the highest dose activity change, negative = growth inhibition, usual class: inhibitors; actives 15% (n = 420,000); further: potency means the concentration at half of the fitted maximal effect; on the % scale 0 is the no-effect control and ±100 the full control effect; nearly all actives have a fitted effect of over 55% in size
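Compound effects on proliferation are scored in DT40 Tdp1-/-;hTDP1 cells in the absence of CPT. ATP levels (CellTiter-Glo luminescence) are recorded after a ≥48 hr, 37 °C incubation.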
IL1B secr inh = qHTS for Inhibitors of Inflammasome Signaling: IL-1-beta AlphaLISA Primary Screen | THP-1 LPS/ATP IL-1B secretion, AlphaLISA, 16 h; hits give low values | actives 4.7% (n = 360,000) | activity change, % at 57.5 µM | AID 743279, 2014; in the data active means activity change below about -50%; inconclusive means mostly about -30% to -49%; further: on the % scale 0 is the no-effect control and ±100 the full control effect
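Secreted IL-1B measured by AlphaLISA bead assay after 16 h compound exposure of THP-1 cells; compounds (final up to 57.5 uM) added 1 h before LPS (250 ng/mL) and ATP (1.25 mM) stimulation; lower signal means less secretion.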
HepG2 viability = qHTS for Inhibitors of TGF-b: Cytotox Counterscreen | HepG2 CAGA-GFP viability, ATP luminescence, 18 h | Potency, µM (top dose mostly 46.1 µM), without a hit: at the top dose activity change, negative = cytotoxicity, hits mostly cytotoxic | actives 0.76% (n = 410,000); further: potency means the concentration at half of the fitted maximal effect
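CellTiter-Glo luminescence gave cytotoxicity after 18 hours at 37 degrees C. The cells were HepG2 CAGA-GFP in 1% FBS DMEM, stimulated with 500 pg/mL TGF-beta after compound addition. %Activity was normalised to no-cell wells (complete cell-killing) and DMSO (no toxicity), and curves were fitted and classified.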
* hit, by the source's call; u = inconclusive; x = no result given. Compounds with a hit are over-represented: about 19% of the library has one in this group of screens. Unless noted, the call rests on the fitted dose curve; in most records, active means well fitted curve in the direction sought with a large enough effect; inconclusive means small, poorly fitted or top-dose-only effect, or another doubt; inactive means no such curve, though single readings can be large; an effect the other way counts as inactive or inconclusive.

SMILES	DT40 TDP1 CPT	TGFb SMAD3 inh	ASM inhibitor	DT40 TDP1 no CPT	IL1B secr inh	HepG2 viability
Cc1ccc(/C=C(\C#N)C(=O)NCC2CCCO2)o1 (centres undefined)	0.7%	2.8%	-0.8%	0.5%	-28.6	-0.4%
Cc1cccc([C@@H]2[C@@H]3C(=O)N(Cc4ccccc4)C(=O)[C@@H]3[C@]3(Cc4ccc(Cl)cc4)C(=O)N(c4cccc(Br)c4)C(=O)N23)c1	u	1.2%	0.7%	-12.3%	-2.1	1.2%
O=C(CCNC(=O)C1CCN(S(=O)(=O)c2ccc(F)cc2)CC1)NCc1cccc(Cl)c1	-5.1%	-21.5%	-2.5%	-26.4%	-0.3	-19.0%
CC(=O)Nc1ccc(C(=O)CCl)cc1	1.46µM*	u	0.9%	2.06µM*	-103.8*	-53.2%
COc1cc(C2=NOC(C(=O)Nc3ccc(C)cc3)C2)cc(OC)c1OC (centres undefined)	12.6µM*	-17.8%	-7.3%	11.2µM*	2.4	-8.6%
COc1ccc(CNS(=O)(=O)c2ccc(C(=O)N(C)C)s2)cc1	u	u	x	-26.6%	x	-15.6%
O=C1Nc2ccc(Br)cc2C1=Nc1cccnc1	11.6µM*	0.0%	-0.3%	8.2µM*	32.9	-30.3%
O=C(COC(=O)/C=C/c1ccc2ccccc2n1)NNC(=O)c1ccccc1	u	u	x	25.9µM*	u	-37.7%
COc1cc(C(=O)Nc2ccc(C(F)(F)F)cc2)ccc1OCC(=O)N1CCOCC1	-28.8%	-6.7%	-1.8%	u	-5.8	-1.5%
COc1ccc(S(=O)(=O)N2CCOC2CNC(=O)C(=O)NCc2cccnc2)cc1C (centres undefined)	u	-5.2%	-3.3%	-20.1%	34.6	-27.2%
COc1cc2c(-c3ccc4cc[nH]c4c3)c(-c3ccsc3)oc(=O)c2cc1OC	18.4µM*	u	u	20.6µM*	-18.7	0.7%
CCOC(=O)C1CCCN(C(=O)c2ccc3sccc3c2)CC1 (centres undefined)	-24.6%	-1.5%	x	u	37.3	2.0%
O=C(O)CCNC(=O)COc1ccc2c3c(c(=O)oc2c1)CCCC3	-0.2%	-2.8%	13.0%	13.2%	-5.2	4.5%
COc1ccc(CC(=O)NC2CCN(CC(=O)N3CCCc4ccccc43)CC2)cc1OC	-22.0%	4.0%	4.4%	3.66µM*	29.7	-21.8%
COc1ccc(/C=N/NC(=O)NC23CC4CC(CC(C4)C2)C3)c(OC)c1	u	0.0%	-13.7%	23.1µM*	-68.8*	-9.5%
CCC(C)NC(=S)N(Cc1cc2cc(C)ccc2n2nnnc12)CC(C)(C)NC(C)C (centres undefined)	16.4µM*	0.3%	0.0%	16.4µM*	6.8	-53.7%
CC1CCCCN1C(=O)CN1C(=O)CSc2ccc(S(=O)(=O)N3CCOCC3)cc21 (centres undefined)	-20.5%	3.2%	-0.2%	13.8%	-16.1	-11.1%
Cc1cc(C)cc(N(CC(=O)NC(C)(C)C)C(=O)CCC(=O)Nc2nccs2)c1	-5.2%	-0.7%	-3.1%	-8.2%	-11.0	-0.2%
Cc1cnc2c(C)cccc2c1C	-128.8%	-7.0%	x	0.224µM*	x	26.0%
Cc1ccn2c(NC3CCCC3)c(-c3ccsc3)nc2c1	u	u	28.6%	-25.2%	27.0	-26.9%
Cc1ccc(-n2ncc3c2CCCC3NC(=O)c2ocnc2C)cc1C (centres undefined)	10.3µM*	-15.7%	-0.4%	7.31µM*	-2.7	-50.3%

Source: PubChem BioAssay
